Records with an inconclusive call do not appear. The source made the active and inactive calls. Calls come from the whole dose curve; as a rule, active = well fitted cell-killing curve with a large enough effect; inconclusive = small, poorly fitted or top-dose-only effect; inactive = flat fitted curve, though single readings scatter.
Assay: Cell Viability - LYMP1-002 - Assay at 16 hr (AID 948);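 for activity change, negative = cytotoxicity: 0% = DMSO alone and full effect = 92 µM tetraoctylammonium bromide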
Details: LYMP1-002 lymphoblastoid cell viability; series mostly up to 92.2 µM; activity change, negative = cytotoxicity: at the top concentration
Description: NIH Chemical Genomics Center [NCGC]
NIH Molecular Libraries Screening Centers Network [MLSCN]
National Institutes of Environmental Health Sciences [NIEHS]
National Toxicology Program [NTP]
We have developed a 1536-well cell-based assay for quantitative high throughput screening (qHTS) against a number of cell lines to determine in vitro cytotoxicity of small molecules. This particular assay uses a human lymphoblastoid cell line (LYMP1-002) purchased from Coriell Institute for Medical Research.
NCGC Assay Protocol Summary:
The CellTiter-Glo luminescent cell viability assay (Promega) is a homogeneous method to measure the number of viable cells in culture. The end point readout of this assay is based on quantitation of intracellular ATP, an indicator of metabolic activity, using the luciferase reaction. Luciferase catalyzes the oxidation of beetle Luciferin to oxyluciferin and light in the presence of ATP. The luminescent signal is proportional to amount of ATP present.
Using the CellTiter-Glo luminescent cell viability assay, the amount of cellular ATP was measured in the lymphoblastoid cell line with complete culture medium following compound treatment for 16 hours. The assay was performed in opaque white Kalypsys 1536-well plates. In the screen, tetraoctylammonium bromide was used as positive control. Library compounds were measured for their ability to cause acute toxicity in the cell line, as reflected by a decrease in intracellular ATP levels, in a concentration-dependent manner. […] AC50 values were determined from concentration-response data modeled with the standard Hill equation.
qHTS protocol for CellTiter Glo lymphoblastoid cellular assay
[Step] [Parameter] [Value] [Description]
1. Reagent; 5 uL; 2500 lymphoblastoid cells/well
2. Time; 5 hr; 37 C incubation
4. Controls; 23 nL; Tetraoctylammonium bromide 6.4pM to 92 uM
5. Time; 16 hr; 37 C incubation
6. Reagent; 5 uL; CellTiter Glo reagent
7. Time; 30 min; Room Temperature
8. Detection; Luminescence; Viewlux plate reader
Keywords: cell viability, cytotoxicity, lymphoblastoid cell line, luminescence, NTPHTS, NTPHTS_NCGC, NIEHS, DSSTox, MLSMR, MLSCN, NIH Roadmap, qHTS, NCGC
Potency is the fitted concentration of half-maximal effect.

Structure (SMILES) | activity change, negative = cytotoxicity | Potency
c1ccc2sc(SSc3nc4ccccc4s3)nc2c1 | -7.79% (inactive) | –
CN(C)CCC(c1ccc(Cl)cc1)c1ccccn1 (stereo not drawn) | -8.47% (inactive) | –
O=C1CN(/N=C/c2ccc([N+](=O)[O-])o2)C(=O)N1 | -22.1% (inactive) | –
Nc1ccc(O)c(C(=O)O)c1 | -8.4% (inactive) | –
CCCCCCCCCCCCCCCCCC(=O)O | -7.23% (inactive) | –
CC(C)NCC(O)COc1cccc2ccccc12 (stereo not drawn) | -6.88% (inactive) | –
O=C(O)/C=C\C(=O)O | -0.885% (inactive) | –
N=C1N=C(N)c2cc3ccccc3cc21 | – | 39.8 µM (active)
Nc1ccc([N+](=O)[O-])cc1O | -6.97% (inactive) | –
COc1cc(CNC(=O)CCCC/C=C/C(C)C)ccc1O | -9.81% (inactive) | –
CN1CCC[C@H]1c1cccnc1 | -2.66% (inactive) | –
CCCOC(=O)c1ccc(O)cc1 | – | inactive
Nc1nc2ccc([N+](=O)[O-])cc2s1 | -7.86% (inactive) | –
COc1cc(/C=C/C(=O)CC(=O)/C=C/c2ccc(O)c(OC)c2)ccc1O | – | 50.1 µM (active)
CN(C)c1ccc(N=NS(=O)(=O)O)cc1 | -11.9% (inactive) | –
O=C(O)c1cc(O)c(O)c(O)c1 | -14.1% (inactive) | –
CC1(C)S[C@@H]2[C@H](NC(=O)[C@H](N)c3ccccc3)C(=O)N2[C@H]1C(=O)O | 6.32% (inactive) | –
C#C[C@]1(O)CC[C@H]2[C@@H]3CCc4cc(O)ccc4[C@H]3CC[C@@]21C | -15.8% (inactive) | –
S=c1[nH]c2ccccc2s1 | -5.23% (inactive) | –
O=c1cc(-c2ccccc2)oc2ccccc12 | -10.3% (inactive) | –
NCCO | -3.08% (inactive) | –
Nc1ccc(O)c([N+](=O)[O-])c1 | -14.2% (inactive) | –
CN(C)c1ccc(C(=C2C=CC(=[N+](C)C)C=C2)c2ccccc2)cc1 | – | 1.58 µM (active)
